Experimental data as given in PubChem BioAssay (NCI).
About 79,000 compounds went through this panel and 15% of them were active in at least one assay; those are over-represented in the sample as a whole. Active and inactive are the calls of the source. No stated cut-off is given here; in the data, active means growth inhibition above about 70%; inactive means the rest.

Tests used:
[1] = NCI Yeast Anticancer Drug Screen. Data for the rad52 strain (AID 147);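 further: 0% = growth of vehicle-treated control cultures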; details: S. cerevisiae rad52 mutant growth inhibition, hits give high values
Method in brief: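 Measured: yeast growth inhibition. System: strain with a defined DNA damage repair alteration. Reference: vehicle-treated control cultures.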

[2] = NCI Yeast Anticancer Drug Screen. Data for the wt1 strain (AID 149);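 further: 0% = growth of vehicle-treated wt1 cultures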; details: S. cerevisiae wt1 strain (SPY 50644) growth inhibition, hits give high values
Method in brief: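 Each compound is tested on wt1 yeast and the loss of growth versus vehicle gives the inhibition value.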

[3] = NCI Yeast Anticancer Drug Screen. Data for the mgt1 strain (AID 153); details: S. cerevisiae mgt1 mutant growth inhibition, hits give high values
Method in brief: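 After exposure of the mgt1 yeast mutant to compound, growth was measured and reported as inhibition compared with vehicle controls.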

[4] = NCI Yeast Anticancer Drug Screen. Data for the rad50 strain (AID 155);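 further: 0% = growth of vehicle-only cultures of the same strain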; details: S. cerevisiae rad50 strain growth inhibition, hits give high values
Method in brief: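 Vehicle-treated cultures provide the reference for the growth inhibition reported for compound-exposed, repair-deficient yeast.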

[5] = NCI Yeast Anticancer Drug Screen. Data for the mec2-1 strain (AID 157); details: S. cerevisiae mec2-1 strain, hits give high values
Method in brief: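 Test agents were screened against the mec2-1 yeast strain, with defined DNA repair or cell cycle alteration. Growth was scored as inhibition against vehicle-only controls.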

[6] = NCI Yeast Anticancer Drug Screen. Data for the rad14 strain (AID 159);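 further: 0% = growth of vehicle-treated control cultures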; details: S. cerevisiae rad14 strain growth inhibition, hits give high values
Method in brief: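 Inhibition of growth is reported for a repair-deficient yeast mutant following compound treatment, calculated relative to cultures that received vehicle.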

[7] = NCI Yeast Anticancer Drug Screen. Data for the sgs1 mgt1 strain (AID 161);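 further: 0% = growth of cultures given vehicle only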; details: S. cerevisiae sgs1 mgt1 strain, hits give high values
Method in brief: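 Read-out: growth inhibition vs vehicle controls. Cells: mutant yeast strain deficient in DNA damage repair.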

[8] = NCI Yeast Anticancer Drug Screen. Data for the CLN2oe strain (AID 163);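 further: 0% = growth of vehicle-only control cultures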; details: S. cerevisiae CLN2oe strain, hits give high values
Method in brief: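 Here, growth inhibition in a cell-cycle-altered yeast strain after compound exposure was quantified against vehicle control growth.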

[9] = NCI Yeast Anticancer Drug Screen. Data for the cln2 rad14 strain (AID 165);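 further: 0% = growth equal to vehicle treated cultures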; details: S. cerevisiae cln2 rad14 strain, hits give high values
Method in brief: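 Growth of compound-exposed yeast (cln2 rad14 genotype) measured and expressed as inhibition relative to vehicle.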

[10] = NCI Yeast Anticancer Drug Screen. Data for the bub3 strain (AID 167); details: S. cerevisiae bub3 mutant strain, hits give high values
Method in brief: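 Mutant yeast screening strain plus compound; vehicle-treated cultures serve as the 0% inhibition reference.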

[11] = NCI Yeast Anticancer Drug Screen. Data for the wt2 strain (AID 169); details: S. cerevisiae wt2 strain growth inhibition, hits give high values
Method in brief: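 Genetically defined yeast strains from a DNA-repair/cell-cycle panel were used. Compound-exposed yeast growth was measured, and the inhibition was calculated relative to vehicle treatment.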

[12] = NCI Yeast Anticancer Drug Screen. Data for the mlh1 strain (AID 171);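 further: 0% = growth of vehicle-treated control cultures of the same strain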; details: S. cerevisiae mlh1 strain growth inhibition, hits give high values
Method in brief: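 Here the genetically defined yeast mutant is grown with each compound, and the extent to which its growth falls below that of vehicle-exposed cells is reported.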

[13] = NCI Yeast Anticancer Drug Screen. Data for the sgs1 strain (AID 173);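 further: 0% = growth of vehicle-only control cultures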; details: S. cerevisiae sgs1 mutant, hits give high values
Method in brief: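 Relative growth inhibition, referenced to vehicle, was determined in a yeast strain with a defined alteration affecting DNA damage repair or cell cycle control after compound exposure.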

[14] = NCI Yeast Anticancer Drug Screen. Data for the mlh1 rad18 strain (AID 175); details: S. cerevisiae mlh1 rad18 strain growth inhibition, hits give high values
Method in brief: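 In this whole-cell yeast screen, a strain with altered DNA damage repair is challenged with compound, and its growth is measured against matched vehicle-treated controls.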

[15] = NCI Yeast Anticancer Drug Screen. Data for the rad18 strain (AID 177); details: S. cerevisiae rad18 mutant growth inhibition, hits give high values
Method in brief: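 Screen uses a yeast strain with a defined lesion in DNA damage repair; compound effect is read as loss of growth compared to untreated vehicle cultures.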

[16] = NCI Yeast Anticancer Drug Screen. Data for the rad50EPP+ strain (AID 151);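 further: 0% = growth of vehicle-treated control cultures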; details: S. cerevisiae rad50 mutant strain, hits give high values
Method in brief: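 One strain with a rad50 alteration (rad50EPP+) was compound-treated, its growth then compared to that of vehicle controls.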

[17] = at 5.0 µM (retest, dose inferred, filed as 0.5)
[18] = at 50.0 µM (retest, dose inferred, filed as 5.0)

Measured: growth inhibition

CSc1nc(-c2ccccc2)nc(=[N+]2CCOCC2)s1
inactive: [1]; at 1.2 µM 17% | [1]; at 3.7 µM 52% | [2]; at 1.2 µM 5% | [2]; at 3.7 µM 11% | [2]; at 11.0 µM 23% | [2]; at 33.0 µM 56% | [3]; at 1.2 µM 3% | [3]; at 3.7 µM 11% | [3]; at 11.0 µM 31% | [4]; at 1.2 µM 13% | [4]; at 3.7 µM 37% | [5]; at 1.2 µM 1% | [5]; at 3.7 µM 8% | [5]; [17] 18% | [5]; at 11.0 µM 32% | [5]; [18] 18% | [6]; at 1.2 µM 4% | [6]; at 3.7 µM 9% | [6]; at 11.0 µM 25% | [7]; [17] 44% | [7]; [18] 44% | [8]; at 1.2 µM -4% | [8]; at 3.7 µM 6% | [8]; at 11.0 µM 21% | [9]; [17] 14% | [9]; [18] 14% | [9]; at 50.0 µM 64.1% | [10]; at 1.2 µM -8% | [10]; at 3.7 µM -3% | [10]; [17] 21% | [10]; at 11.0 µM 32% | [10]; [18] 21% | [11]; at 1.2 µM 6% | [11]; at 3.7 µM 15% | [11]; at 11.0 µM 37% | [12]; at 1.2 µM -1% | [12]; at 3.7 µM 10% | [12]; at 11.0 µM 35% | [13]; at 1.2 µM 10% | [13]; at 3.7 µM 31% | [14]; [17] 35% | [14]; [18] 35% | [15]; at 1.2 µM 16% | [15]; at 3.7 µM 50%
active: [1]; at 11.0 µM 83% | [1]; at 33.0 µM 97% | [1]; at 100.0 µM 98% | [2]; at 100.0 µM 93% | [3]; at 33.0 µM 87% | [3]; at 100.0 µM 98% | [4]; [17] 74% | [4]; at 11.0 µM 79% | [4]; at 33.0 µM 94% | [4]; [18] 74% | [4]; at 50.0 µM 88.8% | [4]; at 100.0 µM 98% | [5]; at 33.0 µM 73% | [5]; at 50.0 µM 73.5% | [5]; at 100.0 µM 98% | [6]; at 33.0 µM 78% | [6]; at 100.0 µM 99% | [7]; at 50.0 µM 86.4% | [8]; at 33.0 µM 77% | [8]; at 100.0 µM 96% | [10]; at 33.0 µM 82% | [10]; at 50.0 µM 81.6% | [10]; at 100.0 µM 96% | [11]; at 33.0 µM 81% | [11]; at 100.0 µM 97% | [12]; at 33.0 µM 76% | [12]; at 100.0 µM 98% | [13]; at 11.0 µM 72% | [13]; at 33.0 µM 94% | [13]; at 100.0 µM 98% | [14]; at 50.0 µM 82.2% | [15]; at 11.0 µM 86% | [15]; at 33.0 µM 94% | [15]; at 100.0 µM 98%

O=C(C(Cl)=C(N1CCCCC1)N1CCCCC1)C(Cl)Cl
active: [4]; [18] 99% | [5]; [18] 99% | [5]; at 50.0 µM 70.7% | [7]; [18] 99% | [7]; at 50.0 µM 85.2% | [9]; [18] 99% | [10]; [18] 99% | [14]; [18] 99% | [14]; at 50.0 µM 81.3%
inactive: [1]; at 1.2 µM 2% | [1]; at 3.7 µM 6% | [1]; at 11.0 µM 5% | [1]; at 33.0 µM 3% | [1]; at 100.0 µM 2% | [16]; at 1.2 µM 1% | [16]; at 3.7 µM 1% | [16]; at 11.0 µM 3% | [16]; at 33.0 µM 3% | [16]; at 100.0 µM 5% | [3]; at 1.2 µM -3% | [3]; at 3.7 µM -1% | [3]; at 11.0 µM -4% | [3]; at 33.0 µM -3% | [3]; at 100.0 µM 2% | [4]; at 1.2 µM 3% | [4]; at 3.7 µM 6% | [4]; [17] 69% | [4]; at 11.0 µM -2% | [4]; at 33.0 µM 5% | [4]; at 50.0 µM 64.4% | [4]; at 100.0 µM 3% | [5]; at 1.2 µM 2% | [5]; at 3.7 µM -2% | [5]; [17] 11% | [5]; at 11.0 µM -3% | [5]; at 33.0 µM -6% | [5]; at 100.0 µM -2% | [6]; at 1.2 µM -3% | [6]; at 3.7 µM -1% | [6]; at 11.0 µM 3% | [6]; at 33.0 µM -2% | [6]; at 100.0 µM -1% | [7]; [17] -6% | [8]; at 1.2 µM 2% | [8]; at 3.7 µM 4% | [8]; at 11.0 µM 3% | [8]; at 33.0 µM 1% | [8]; at 100.0 µM 9% | [9]; [17] 7% | [9]; at 50.0 µM 23.9% | [10]; at 1.2 µM -5% | [10]; at 3.7 µM 2% | [10]; [17] -5% | [10]; at 11.0 µM 9% | [10]; at 33.0 µM 4% | [10]; at 50.0 µM 68.1% | [10]; at 100.0 µM 2% | [11]; at 1.2 µM -1% | [11]; at 3.7 µM 1% | [11]; at 11.0 µM 2% | [11]; at 33.0 µM 2% | [11]; at 100.0 µM 2% | [12]; at 1.2 µM -2% | [12]; at 3.7 µM -4% | [12]; at 11.0 µM 2% | [12]; at 33.0 µM 0% | [12]; at 100.0 µM 1% | [13]; at 1.2 µM -50% | [13]; at 3.7 µM -3% | [13]; at 11.0 µM -2% | [13]; at 33.0 µM -4% | [13]; at 100.0 µM -1% | [14]; [17] 48% | [15]; at 1.2 µM -2% | [15]; at 3.7 µM 1% | [15]; at 11.0 µM -2% | [15]; at 33.0 µM -15% | [15]; at 100.0 µM -1%
